CHT block – inhibitors of human choline transporter CHT. AID 488975, 2010. High affinity choline transporter 1 (Homo sapiens), Q9GZV3. actives 0.86% (n = 310,000). CHT-expressing cells, membrane potential dye, choline response; active compounds read low. B-score at 10 µM;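 active = B-score over 3 SD under the library average, and starting fluorescence ratio not unusually high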;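 also: choline stimulus applied at its EC90 after an EC20 pre-addition; B-score computed on integrated fluorescence ratio after choline addition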
ANO1 activ – TMEM16A chloride channel activators or potentiators, primary screen, cell-based, HTS; Anoctamin-1 (Mus musculus), Q8BHY3; B-score at 10 µM; HEK293 TMEM16A/YFP-H148Q/I152L, iodide quench fluorescence; active compounds read low; actives 0.3% (n = 340,000);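 active = fluorescence-ratio B-score plate-corrected deviation score at least 3 library SD below zero, with starting fluorescence score within 5 deviations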;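 also: channel opened by trigger with iodide after compound preincubation; score built on the fluorescence ratio of max minus min over baseline; more negative score means more quench and so TMEM16A activation or potentiation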
HDAC3 inh – HDAC3 deacetylase inhibitors, primary screen, biochemical, fluorescence, cell-free homogeneous; Histone deacetylase 3 (Homo sapiens), O15379; recombinant HDAC3, fluorogenic peptide/trypsin coupled; inhibition, % at 8.3 µM; actives 0.15% (n = 320,000); in the data active = inhibition above about 26%, passing the limit was not always enough
CHT PAM – CHT positive allosteric modulators, primary screen, cell-based, membrane potential dye, choline EC20. actives 0.49% (n = 310,000). B-score at 10 µM. CHT-expressing cells; active compounds read high; LV-AA mutant CHT in HEK293 cells;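 active = initial fluorescence not abnormally high and integrated response B-score, plate-corrected, over 3 SD above library mean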
ANO1 block – TMEM16A chloride channel inhibitors, primary screen, cell-based, HTS | actives 1.2% (n = 310,000) | normalized B-score (activity score, 25-100; higher = stronger inhibition) at 10 µM | Anoctamin-1 (Mus musculus), Q8BHY3 | HEK293 TMEM16A/YFP iodide influx fluorescence, ionomycin;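 active = ratio plate-corrected score three or more library SD toward inhibition, starting fluorescence score within five deviations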;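 also: score derived from kinetic fluorescence span divided by baseline fluorescence per well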
PHOSPHO1 inh – PubChem AID 1565; Phosphoethanolamine/phosphocholine phosphatase (Homo sapiens), Q8TCT1; actives 1.1% (n = 290,000); recombinant PHOSPHO1, absorbance phosphatase assay; inhibition, % at 13.3 µM; in the data active = inhibition above about 60%
Target sequence (Q8TCT1 whole entry, looked up): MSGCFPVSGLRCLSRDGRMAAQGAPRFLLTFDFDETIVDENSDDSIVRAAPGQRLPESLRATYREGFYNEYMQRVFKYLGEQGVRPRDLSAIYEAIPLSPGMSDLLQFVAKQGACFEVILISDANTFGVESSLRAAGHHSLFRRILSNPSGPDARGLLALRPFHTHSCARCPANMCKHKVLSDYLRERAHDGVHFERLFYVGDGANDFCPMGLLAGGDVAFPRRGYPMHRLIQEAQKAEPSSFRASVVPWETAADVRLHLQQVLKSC
CHT block conf – CHT inhibitors, confirmation, cell-based, membrane potential dye, duplicate | shares compounds with CHT block | CHT-expressing cells, choline membrane potential dye; LV-to-AA substituted CHT, HEK293 cells | CHT activity remaining % of control (active compounds read low), % at 10 µM | actives 70% (n = 2,400) | AID 493221, 2011;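 active = choline transporter activity left, mean of duplicates at 10 µM, below buffer-only control mean minus 3 SD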;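 also: depolarization triggered by choline at its EC90 following an EC20 pre-addition; 0% = hemicholinium-3 full block and 100% = buffer-only control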
HEK293 CHT ctr – membrane potential effects in parental HEK293, counter-screen for CHT inhibitor project, cell-based, membrane potential dye | shares compounds with CHT block | choline response; active = decrease or increase beyond buffer ±3SD | membrane potential ratio readout (active if shifted either direction beyond buffer ±3SD; no single direction) at 10 µM | actives 4% (n = 2,400);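 also: parental cells lack the transporter so any hit is non-specific; ratio is peak minus trough fluorescence over baseline after EC90 choline challenge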
* hit, by the source's call; i = inactive; . = no result given. Rows were chosen to be rich in hits. Some 3.2% of all compounds tested hit in one or more screens of this group.

SMILES | CHT block | ANO1 activ | HDAC3 inh | CHT PAM | ANO1 block | PHOSPHO1 inh | CHT block conf | HEK293 CHT ctr
O=C(CSc1ccccn1)N1CCN(c2ncc(C(F)(F)F)cc2Cl)CC1 | -5.3* | i | 14 | i | i | 56 | i | i
O=C(NNC1=C(C(=O)C(F)(F)F)CCC1)c1cccc(Cl)c1 | -9.8* | i | 7 | i | 100* | -6 | 40%* | i
C/C(N)=C(/C#N)C(=O)COC(=O)CC12CC3CC(CC(C3)C1)C2 | i | i | -2 | i | i | 16 | . | .
NNC(=O)c1ccc(CN2CCCCC2)o1 | -5.9* | i | 3 | i | i | -13 | i | i
O=Cc1ccccc1-c1cn(CN2C(=O)c3ccccc3C2=O)nn1 | i | i | -5 | i | i | -2 | . | .
Nc1nonc1-n1nnc(C(=O)N/N=C/c2cccc(Cl)c2)c1CN1CCCC1 | i | i | -1 | i | i | . | . | .
CCN(CC)C(=O)CSC1=N/C(=C/c2ccco2)C(=O)N1c1ccc(OC)c(Cl)c1 | i | i | 3 | i | i | -11 | . | .
CCCn1c(=N)n(CC(O)COc2cccc(C)c2)c2ccccc21 (stereo not drawn) | -5.3* | i | 2 | i | i | 20 | i | i
NCCCn1c(C(=O)c2ccc(Cl)cc2)c2ccc(C(F)(F)F)cc2[n+]1[O-] | -5.1* | i | 12 | i | i | . | 31%* | 2.2*
CCc1cc[n+](/C(C(=S)Nc2cccc(C)c2)=C(/[O-])c2ccc(C)c([N+](=O)[O-])c2)cc1 | i | i | 2 | i | i | -18 | . | .
CC(=O)NC(Cc1cccc(F)c1)C(=O)NC1CCN(C(=O)c2cccc(C)c2)CC1 (stereo not drawn) | -7.8* | i | -5 | i | i | 57 | i | i
Cc1onc(-c2ccccc2)c1C(=O)NC(=S)NNC(=O)c1ccco1 | -7.2* | i | 9 | i | i | -91 | 59%* | i
O=C(CN1CCN(Cc2ccccc2Cl)C1=O)NC1CCCCCCC1 | -5.2* | i | -1 | i | i | 0 | i | i
COc1cccc(C2=NOC(C(=O)NCc3ccc(F)cc3)C2)c1 (stereo not drawn) | -5.1* | i | -2 | i | i | -4 | 66%* | i
COc1ccc(C(=O)NCC2(N3CCCCC3)CCCCC2)cc1S(=O)(=O)N(C)C | i | i | -1 | i | i | 35 | . | .
COc1ccc(-c2cc(C(=O)NNC(=O)c3csc(N4CCOCC4)n3)c3ccccc3n2)cc1 | i | i | 0 | i | i | . | . | .
CCOc1cccc2sc(N(CCN(C)C)C(=O)c3ccc4c(c3)OCCO4)nc12 | -8.4* | i | . | i | i | 27 | 19%* | i
O=C(Cn1ncc2c3ccccc3n(Cc3ccccc3)c2c1=O)NCCCN1CCCC1 | -9* | i | -5 | i | i | 49 | 25%* | i
O=c1[nH]c2ccc(NC(=S)Nc3ccccc3Cl)cc2[nH]1 | i | i | -2 | i | i | 30 | . | .
Cc1occc1C(=O)NNS(=O)(=O)c1ccc(Cl)cc1 | -5.4* | i | -8 | i | i | 7 | 27%* | i
CCOc1ccc(/C(O)=C2/C(=O)C(=O)N(c3cc(C)on3)C2c2ccc(C(=O)OC)cc2)cc1 (stereo not drawn) | i | i | -2 | i | i | 53 | . | .
CC(C)CN1CCC(Oc2cccc(C(=O)NCCc3ccccc3)c2)CC1 | -12* | i | 1 | i | i | 33 | 21%* | i
CC(NCc1ccc(F)cc1)C(=O)Nc1cc(S(=O)(=O)N2CCCCC2)ccc1Cl (stereo not drawn) | -5.8* | i | 2 | i | i | 8 | 50%* | i
O=c1cc(CNc2ccc(Br)cc2)nc2sccn12 | -5.4* | i | 4 | i | i | 11 | 59%* | i
O=[N+]([O-])c1c(Nc2ccccc2O)cc(Cl)c2nonc12 | -8.5* | i | 7 | i | 100* | 15 | 38%* | i
CC(C)CC(=O)Nc1nc2ccc(S(=O)(=O)N3CCOCC3)cc2s1 | i | i | -2 | i | i | 23 | . | .
N#CC(C(=O)NC1CCCCC1)=C1CCCCC1 | i | i | -1 | i | i | -19 | . | .
O=C(N/N=C/c1cccnc1)c1ccccc1NS(=O)(=O)c1cccs1 | i | i | 0 | i | i | 15 | . | .
N#CCc1ccc(Oc2ncccn2)cc1 | i | i | 2 | i | i | . | . | .
O=C(Cn1ncc2c3ccccc3n(Cc3ccccc3)c2c1=O)NCCN1CCOCC1 | -15* | i | 2 | i | i | -25 | 6.6%* | i
